These results are taken from PubChem BioAssay (NCATS).

Results filed as inconclusive are left out. A number with no mark means an inactive call. The source made the active and inactive calls. Calls follow the shape of the dose curve; as a rule, active = well fitted inhibition curve with a large enough effect; inconclusive = small, poorly fitted or top-dose-only effect; inactive = no such curve, though single readings can be large or run the other way.
% is scaled to controls: 0 for no effect and ±100 for the full control effect; potency is read from the fitted curve at half-maximal effect.
Also: nearly all actives have a fitted effect of over 60% in size.

Sequence of Cytochrome P450 2D6 (Homo sapiens) (P10635 whole entry, looked up): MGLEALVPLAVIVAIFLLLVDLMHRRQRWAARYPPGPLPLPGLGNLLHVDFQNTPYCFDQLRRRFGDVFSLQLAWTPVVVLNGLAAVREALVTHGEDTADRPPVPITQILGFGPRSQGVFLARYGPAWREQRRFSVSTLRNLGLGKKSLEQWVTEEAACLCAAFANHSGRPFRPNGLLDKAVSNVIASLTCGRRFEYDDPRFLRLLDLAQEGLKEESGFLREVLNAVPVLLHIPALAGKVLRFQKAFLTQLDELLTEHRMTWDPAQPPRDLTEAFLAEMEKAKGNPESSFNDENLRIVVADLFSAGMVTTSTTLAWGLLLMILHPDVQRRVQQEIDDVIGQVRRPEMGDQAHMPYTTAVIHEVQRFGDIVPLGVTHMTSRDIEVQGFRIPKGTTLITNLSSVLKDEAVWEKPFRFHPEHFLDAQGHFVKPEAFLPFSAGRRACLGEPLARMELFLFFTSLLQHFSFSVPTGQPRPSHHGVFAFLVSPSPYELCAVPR
Sequence of Cytochrome P450 2C19 (Homo sapiens) (P33261 whole entry, looked up): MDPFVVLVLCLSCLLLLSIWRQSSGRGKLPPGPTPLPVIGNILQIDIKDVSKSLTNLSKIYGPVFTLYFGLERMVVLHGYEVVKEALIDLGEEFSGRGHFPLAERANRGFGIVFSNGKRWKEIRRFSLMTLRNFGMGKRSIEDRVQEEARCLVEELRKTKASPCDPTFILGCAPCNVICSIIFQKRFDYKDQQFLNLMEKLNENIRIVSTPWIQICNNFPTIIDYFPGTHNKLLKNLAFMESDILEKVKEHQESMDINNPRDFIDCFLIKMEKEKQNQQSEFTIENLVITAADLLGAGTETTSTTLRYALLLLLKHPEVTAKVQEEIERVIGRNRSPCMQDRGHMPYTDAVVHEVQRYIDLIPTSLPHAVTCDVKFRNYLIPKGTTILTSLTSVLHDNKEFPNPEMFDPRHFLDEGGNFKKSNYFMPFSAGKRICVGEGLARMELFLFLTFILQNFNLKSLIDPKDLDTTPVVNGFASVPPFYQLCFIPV

For the first test, the target named is Cytochrome P450 2D6 (Homo sapiens) (UniProt P10635). The test is described as follows: qHTS Assay for Inhibitors and Substrates of Cytochrome P450 2D6 (AID 891).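 As to activity change, negative = inhibition: luciferin methyl ether substrate demethylated by CYP2D6 with NADPH regeneration.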 Particulars: recombinant CYP2D6, luciferin-ME EGE luminescence; series mostly up to 11.4 µM; activity change, negative = inhibition: at the top concentration. The method in brief:
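Luminescent read-out of luciferin formed by 5 nM human CYP2D6 demethylating 30 uM Luciferin-ME EGE (Km level) over 60 min at room temperature after NADPH regeneration addition. Data normalized to full inhibition by 1.43 uM quinidine.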
As to `CC(=O)c1ccc(OC2C=CC(c3ccc(Cl)cc3)OC2CO)cc1` (configuration not stated), the “activity change, negative = inhibition” value is -8.61%.

Regarding `Cc1ccccc1OC1C=CC(C#Cc2ccc(Br)cc2)OC1CO` (configuration not stated), the “activity change, negative = inhibition” value is 16.6%.

Take `CC(=O)OCC1OC(C#Cc2ccc(C(C)(C)C)cc2)C=CC1OC(C)=O` (configuration not stated): the “activity change, negative = inhibition” value was -2.47%.

Take `COc1ccc(/C=C/C(=O)c2ccccc2O)cc1`: the Potency is 3.16 µM (active).

Take `CCOC(=O)OCC1OC(c2ccc(C(C)=O)cc2)C=CC1Oc1ccc(-c2ccccc2)cc1` (configuration not stated): the “activity change, negative = inhibition” value is -1.98%.

For the compound `CCOC(=O)OCC1OC(c2ccccc2)C=CC1OC(=O)OCC` (configuration not stated), the “activity change, negative = inhibition” value was -15.8%.

Turning to `CCOC(=O)OCC1OC(C#Cc2ccc(C(C)(C)C)cc2)C=CC1OC(=O)OCC` (configuration not stated), the “activity change, negative = inhibition” value is 21.1%.

`CCOC(=O)OCC1OC(c2ccccc2)C=CC1Oc1ccc(F)cc1C` (configuration not stated): the “activity change, negative = inhibition” value is -4.41%.

Another test addresses Cytochrome P450 2C19 (Homo sapiens) (UniProt P33261). Briefly: qHTS Assay for Inhibitors and Substrates of Cytochrome P450 2C19 (AID 899). Particulars: recombinant CYP2C19, luciferin-H EGE luminescence; series mostly up to 11.4 µM; activity, negative = inhibition: at the top concentration. The method in brief:
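Luminescent read-out of luciferin formed from Luciferin-H EGE (10uM, equal to KM). Enzyme 5nM in 50mM KPO4; compound added, 10 min at 37C, then NADPH regenerating system for 60 min at 37C. Full inhibition defined by 57uM ketoconazole.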
For the compound `CC(=O)c1ccc(OC2C=CC(c3ccc(Cl)cc3)OC2CO)cc1` (configuration not stated), the Potency is 5.01 µM (active).

With `COC(=O)NC(/C(C(=O)OC)=C(\C)NCc1ccccc1)c1ccc(Cl)cc1` (configuration not stated), the Potency is 5.01 µM (active).

On to `Cc1ccccc1OC1C=CC(C#Cc2ccc(Br)cc2)OC1CO` (configuration not stated), for which the “activity, negative = inhibition” value was -46.4%.

In the case of `CC(=O)OCC1OC(C#Cc2ccc(C(C)(C)C)cc2)C=CC1OC(C)=O` (configuration not stated), the “activity, negative = inhibition” value was -23.8%.

For `COc1ccc(/C=C/C(=O)c2ccccc2O)cc1`, the Potency was 1.26 µM (active).

On to `CCOC(=O)OCC1OC(c2ccc(C(C)=O)cc2)C=CC1Oc1ccc(-c2ccccc2)cc1` (configuration not stated), for which the “activity, negative = inhibition” value is -31%.

In the case of `CCOC(=O)OCC1OC(c2ccccc2)C=CC1OC(=O)OCC` (configuration not stated), the Potency is 3.98 µM (active).

Regarding `CCOC(=O)OCC1OC(C#Cc2ccc(C(C)(C)C)cc2)C=CC1OC(=O)OCC` (configuration not stated), the “activity, negative = inhibition” value was 45.2%.

Consider `CCOC(=O)OCC1OC(c2ccccc2)C=CC1Oc1ccc(F)cc1C` (configuration not stated), for which the Potency was 2 µM (active).
